Sampled rows, rich in hits. Any-hit rate of the full collection: about 5.9%.
TGFb SMAD3 inh = qHTS for Inhibitors of TGF-b | HepG2 CAGA-GFP TGF-b/SMAD3 reporter, GFP fluorescence, 18 h; TGF-beta stimulated, 500 pg/mL final | Potency, µM (doses to about 46.1 µM), inactives show at the highest dose activity, negative = inhibition, hits mostly inhibitors | 410,000 tested, 1.2% active; also: % is scaled to controls: 0 for no effect and ±100 for the full control effect; nearly all actives have a fitted effect of over 65% in size
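First, reporter cells (HEPG2 CAGA-GFP) rested 2 h at 37 degrees C. Next, compounds were pinned in and TGF-beta added to 500 pg/mL final. After 18 h, GFP was imaged per cell and summed per well.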
ATXN2 expr inh = Primary qHTS for Inhibitors of ATXN expression. HEK-293 ATXN2-luciferase reporter, luminescence, 24 h. Potency, µM (doses to about 57 µM), for inactives: at the top dose activity change, negative = inhibition, hits mostly inhibitors. 360,000 tested, 0.72% active; also: % is scaled to controls: 0 for no effect and ±100 for the full control effect; nearly all actives have a fitted effect of over 55% in size
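ATXN2-luciferase reporter cells (luciferase flanked by upstream and downstream ATXN2 gene portions) were treated 24 h at 37 °C with compounds at up to 57 uM. SteadyGlo luminescence gave expression; GF-AFC fluorescence gave viability.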
HepG2 tox = qHTS for Inhibitors of TGF-b: Cytotox Counterscreen | Potency, µM (titrated, usually from 46.1 µM), inactives show top-dose activity change, negative = cytotoxicity, actives largely listed as cytotoxic | HepG2 CAGA-GFP viability, ATP luminescence, 18 h | AID 588856, 2011 | 410,000 tested, 0.76% active
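CellTiter-Glo luminescence gave cytotoxicity after 18 hours at 37 degrees C. The cells were HepG2 CAGA-GFP in 1% FBS DMEM, stimulated with 500 pg/mL TGF-beta after compound addition. %Activity was normalised to no-cell wells (complete cell-killing) and DMSO (no toxicity), and curves were fitted and classified.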
KB-3-1 tox = qHTS assay for MDR1-selective chemotherapeutics: Primary screen using the parental adenocarcinoma cell KB-3-1 | KB-3-1 viability, CellTiter-Glo ATP luminescence, 72 h | Potency, µM (series often up to 46.1 µM), hits mostly cytotoxic | 400,000 tested, 1.4% active; also: % is scaled to controls: 0 for no effect and ±100 for the full control effect; nearly all actives have a fitted effect of over 60% in size
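Here the drug-naive KB-3-1 line serves as comparator for MDR sub-line selectivity; cells received compound titrations, 72 h at 37 °C, then CellTiter-Glo readout.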
ATXN viability = Viability Counterscreen for Primary qHTS for Inhibitors of ATXN expression | S2 cells (HEK-293 line with an ATXN2-luciferase reporter) viability, CellTiter-Fluor protease fluorescence, 24 h | Potency, µM (top dose mostly 56.7 µM), actives largely listed as cytotoxic | 400,000 tested, 0.49% active; also: nearly all actives have a fitted effect of over 40% in size
KB-V1 MDR tox = qHTS assay for MDR1-selective chemotherapeutics: Primary screen using the drug-selected MDR subline cells KB-V1 | AID 1347076, 2019 | KB-V1 MDR cells viability, CellTiter-Glo, 72 h | Potency, µM (titrated, usually from 46.1 µM), most hits filed as cytotoxic | 400,000 tested, 3.4% active; also: % is scaled to controls: 0 for no effect and ±100 for the full control effect; nearly all actives have a fitted effect of over 60% in size
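Luminescent ATP read-out (CellTiter-Glo, 10 min) measures survival of drug-selected KB-V1 MDR cells after 72 h, 37 degrees C compound exposure. Medium: phenol-red-free DMEM, 10% FBS. Values from fitted concentration-response curves.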
Starred values were filed as active, the others as inactive; i = inactive; ? = inconclusive; nt = not tested or not shown; ! = not active in a repeat; [ ] = dose if it differs, or a comment. Calls follow the shape of the dose curve; as a rule, active = well fitted curve in the direction sought with a large enough effect; inconclusive = small, poorly fitted or top-dose-only effect, or another doubt; inactive = no such curve, though single readings can be large; an effect the other way counts as inactive or inconclusive. Potency is read from the fitted curve at half-maximal effect.

SMILES | TGFb SMAD3 inh | ATXN2 expr inh | HepG2 tox | KB-3-1 tox | ATXN viability | KB-V1 MDR tox
Cc1ccc(-c2ccc(S(=O)(=O)N3CCN(C)CC3)cc2)cc1 | ? | 0% | -4% | i | i | 13µM*
Cc1ccc(C(=O)Nc2cc3c(cc2Cl)OCCCO3)cc1 | -9% | 64% | -9% | i | i | i
O=C(Nc1cc(F)ccc1F)N1CCC(CN2CCCC2)CC1 | -4% | nt | 2% | nt | nt | nt
CN(C)c1ccc(C=Nc2ccc(/C=C3\C=Cc4ccccc43)cc2)cc1 | 1% | nt | -25% | i | nt | i
Cc1ccc(S(=O)(=O)CCC(=O)Nc2ccc(OC(F)(F)F)cc2)cc1 | ? | nt | 2% | i | nt | i
COc1ccccc1C1CN(Cc2cccc3c2OCO3)Cc2ccccc2O1 (stereo not drawn) | nt | nt | nt | nt | i | nt
O=C(Cc1cccs1)Nn1c(Cc2cccs2)nc2ccccc2c1=O | -26% | 9% | -21% | i | i | 21µM*
CCc1ccccc1OCC(=O)OCC(=O)Nc1cc(C)on1 | 10% | -3% | 3.2µM* | i | i | i
CCN(CC)c1ccc(C(=O)OCC(=O)Nc2cccc(S(=O)(=O)NC3=NCCCCC3)c2)cc1 | 7% | 9% | 2% | ? | i | 21µM*
Cc1ccc(Nc2sc(C(=O)c3ccc(F)cc3)c(N)c2S(=O)(=O)c2ccc(C)cc2)cc1 | -3% | nt | -21% | nt | nt | nt
CCOc1ccc(CCN2C(=S)N([C@@H](CC(C)C)CN3CCCC3CN3C(=S)NC[C@@H]3CC(C)C)C[C@@H]2Cc2ccc(O)cc2)cc1 (stereo partly drawn) | ? | ? | -13% | ? | ? | ?
Cc1cc(OCC(=O)Nc2cc(-c3nc4ccccc4[nH]3)ccc2C)ccc1Cl | nt | nt | 11µM* | nt | nt | nt
Cn1c(=O)n(C)c2cc(NS(=O)(=O)c3ccc(F)cc3)c(NCc3ccccc3)cc21 | 4% | 26% | -20% | i | i | ?
COc1cc2c(cc1OC)C(C)N(C(=O)c1ccc(Cl)c(S(=O)(=O)N3CCCCC3)c1)CC2 (stereo not drawn) | ? | -30% | -2% | 12µM* | ? | i
N#C/C(=C\N1CCN(Cc2ccc3c(c2)OCO3)CC1)c1nc2ccccc2s1 | 7% | -2% | -31% | ? | i | 21µM*
COC(=O)CCC(NC(=O)OCc1ccccc1)C(=O)NC(CC(C)C)C(=O)OC (stereo not drawn) | -12% | -3% | -15% | i | i | i
Cc1cccc(-n2ncc3c(N4CCOCC4)ncnc32)c1 | 15% | 10µM* | -2% | i | i | ?
CCc1c(C)nc2cc(-c3ccc(OC)c(OC)c3)nn2c1N1CCC(C)CC1 | -10% | -9% | -3% | i | i | i
COc1ccc(CCNC(=O)Cn2c(=O)nc(-c3ccccc3F)c3cc(Cl)ccc32)cc1OC | 9% | nt | -4% | nt | nt | nt
Cc1cccc(Cn2c(SCc3ccc(C(=O)NCc4ccccc4F)cc3)nc3cccnc32)c1 | ? | -5% | -40% | ? | ? | 15µM*
Fc1ccc(Nc2nc(N3CCOCC3)c3ccccc3n2)cc1 | ? | -19% | -38% | ? | i | 16µM*
CN(C)CCNC(=O)C1CCN(Cc2cc3ccccc3n2Cc2ccccc2)CC1 | ? | 22µM* | 11µM* | i | nt | ?
Cn1c(SCCCC(=O)c2ccc(F)cc2)nnc1-c1ccncc1 | 3% | -10% | 3% | i | i | i
Cc1ccccc1C(=O)Nc1ccc2nc(Nc3cccc(C(F)(F)F)c3)cc(C)c2c1 | 14µM* | ? | -20% | ? | i | i
COc1cc(-c2cnc3c(NC(C)=O)cc(-c4ccc(N5CCN(C)CC5)cc4)cn23)cc(OC)c1OC | -7% | 14µM* | -78% | ? | nt | ?
SMILES | TGFb SMAD3 inh | ATXN2 expr inh | HepG2 tox | KB-3-1 tox | ATXN viability | KB-V1 MDR tox
CCC(CC)COC(=O)C1=C(C)NC(=O)NC1c1ccc(N(C)C)cc1 (stereo not drawn) | ? | nt | 7.9µM* | i | i | i
O=C(NCc1nc2ccccc2[nH]1)C1=C[C@H](c2ccc(Br)cc2)C[C@H](OCc2ccc(CO)cc2)O1 | -9% | -18% | 0% | i | ? | i
COCCn1c(COc2ccc(OC)cc2)nc2ccccc21 | -48% | 54% | -30% | i | i | 8.2µM*
COc1ccc(OC)c2sc(NC(=O)CCSc3ccccc3)nc12 | -8% | -7% | -9% | i | i | i
CCN1C[C@H](C)n2c(c(O)c3c(=O)n(Cc4ccc(F)c(Cl)c4)nc(C(=O)NC)c32)C1=O | nt | -4% | nt | nt | nt | nt
O=S1(=O)CCOC[C@H](CC2CCCCC2)N1Cc1ccccc1Br | 13µM* | -20% | 7.1µM*! | ? | i | i
O=C(CSc1nnc(CNC(=O)c2c(F)cccc2Cl)o1)Nc1cccc(F)c1 | -23% | nt | -3% | i | nt | ?
Fc1ccc(Nc2nc(SCc3ccccc3F)nc3ccccc23)cc1 | ? | nt | -104% | nt | nt | nt
Cc1nn(C)c(C)c1CN(Cc1nc(-c2cc(F)ccc2F)oc1C)C1CC1 | -15% | -23% | -3% | i | ? | 16µM*
Cc1ccc(OCCSc2nc3ccccc3n2CC(=O)N2CCCCC2)cc1C | 0% | 4% | -4% | i | ? | i
COC(=O)C1=C(C)N(Cc2ccccc2)C(=NCc2cccc(Cl)c2)N[C@H]1c1ccccc1 | ? | ? | -96% | i | 35µM* | i
CCN(CC#CCC(O)(c1ccccc1)c1ccccc1)C(C)C | -11% | -6% | -10% | i | i | i
CCOC(=O)c1c(NC(=O)CC2SC(=NC)N(C)C2=O)sc(C)c1C (stereo not drawn) | -3% | -4% | 3% | i | i | 10µM*
OC(CSc1nnnn1-c1ccccc1)Cn1c2ccccc2c2ccccc21 (stereo not drawn) | nt | ? | nt | ? | ? | 21µM*
COc1ccc(S(=O)(=O)N2CCC(C(=O)N3CCN(C)CC3)CC2)cc1Cl | -16% | 0% | -17% | i | i | i
O=C1/C(=C\c2ccccc2)CN(C(=O)CCN2CCCCC2)C/C1=C/c1ccccc1 | 16µM* | ? | -106% | ? | ? | ?
